Experimental data: the antibiotic and cytotoxicity screens of Wong et al. (2023)
About 3,300 (8.5%) of roughly 39,000 compounds were called active. The sample as a whole holds a higher share of actives than the screen did.

Test system: HepG2
Experiment: cytotoxicity call (relative viability < 0.9)
Details: 10 µM

Row | SMILES | cytotoxicity call
1 | COc1ccc(S(=O)(=O)N(C)C[C@@H]2Oc3ncc(C#CC4(O)CCCC4)cc3C(=O)N([C@@H](C)CO)C[C@@H]2C)cc1 | inactive
2 | C=c1ccccc1=C1NN=C(CN2CCCC2)O1 | inactive
3 | C[C@@H]1CCCCO[C@H](CN(C)C(=O)Nc2ccccc2)[C@H](C)CN([C@@H](C)CO)C(=O)c2cc(NS(=O)(=O)c3cccs3)ccc2O1 | inactive
4 | C[C@H]1CN([C@@H](C)CO)C(=O)Cc2cc(NC(=O)Cc3cn(C)c4ccccc34)ccc2O[C@H]1CN(C)Cc1ccc(Cl)c(Cl)c1 | inactive
5 | C[C@@H]1CN([C@H](C)CO)C(=O)c2cccc(NC(=O)CCCCCC(=O)Nc3ccccc3N)c2O[C@@H]1CN(C)Cc1ccc(-c2ccccc2)cc1 | active
6 | O=C(c1ccccc1)N1Cc2ccccc2[C@H]2OC(c3ccc(OCCCO)cc3)=N[C@@]2(Cc2ccccc2)C1=O | inactive
7 | COc1ccc(S(=O)(=O)N(C)C[C@H]2Oc3c(NS(=O)(=O)c4ccc(C)cc4)cccc3C(=O)N([C@H](C)CO)C[C@H]2C)cc1 | inactive
8 | C[C@@H]1CCCCO[C@H](CN(C)Cc2ccc(C(F)(F)F)cc2)[C@H](C)CN([C@@H](C)CO)C(=O)c2cc(NC(=O)Nc3ccc4c(c3)OCO4)ccc2O1 | active
9 | CC(C)NC(=O)Nc1ccc2c(c1)C(=O)N([C@@H](C)CO)C[C@H](C)[C@@H](CN(C)C(=O)Nc1ccccc1)OCCCC[C@@H](C)O2 | inactive
10 | C[C@@H]1CN([C@H](C)CO)C(=O)Cc2cc(NC(=O)Cc3ccccc3)ccc2O[C@@H]1CN(C)S(=O)(=O)c1ccccc1 | inactive
11 | C[C@@H]1CN([C@@H](C)CO)C(=O)c2cc(NC(=O)Cc3ccccc3)ccc2O[C@@H]1CN(C)Cc1ccc(Oc2ccccc2)cc1 | active
12 | C[C@@H]1CN([C@H](C)CO)C(=O)c2cccc(NC(=O)C3CCCCC3)c2O[C@H]1CN(C)C(=O)Nc1cccc2ccccc12 | inactive
13 | C[C@H](CO)N1C[C@H](C)[C@@H](CN(C)Cc2ccc(-c3ccccc3)cc2)Oc2ccc(NC(=O)NC3CCCCC3)cc2C1=O | inactive
14 | CN(C)CC[C@H](CSc1ccccc1)Nc1ccc(S(=O)(=O)NC(=O)c2ccc(N3CCN(Cc4ccccc4-c4ccc(Cl)cc4)CC3)cc2)cc1[N+](=O)[O-] | inactive
15 | C[C@@H]1CN([C@@H](C)CO)C(=O)c2cccc(NC(=O)CCCCCC(=O)Nc3ccccc3N)c2O[C@H]1CN(C)C(=O)Nc1cccc2ccccc12 | inactive
16 | CC(C)(C)N1C[C@H](C(=O)O)CC1=O | inactive
17 | C[C@@H]1CN([C@H](C)CO)C(=O)c2cc(NS(=O)(=O)c3cccs3)ccc2O[C@@H](C)CCCCO[C@@H]1CN(C)CC1CCCCC1 | inactive
18 | Cc1noc(C)c1S(=O)(=O)Nc1ccc2c(c1)C(=O)N([C@H](C)CO)C[C@H](C)[C@H](CN(C)Cc1ccc(C(F)(F)F)cc1)OCCCC[C@@H](C)O2 | inactive
19 | C[C@H](CO)N1C[C@H](C)[C@@H](CN(C)Cc2ccc(-c3ccccc3)cc2)Oc2ccc(NC(=O)Nc3ccccc3)cc2CC1=O | active
20 | COc1ccc(S(=O)(=O)N(C)C[C@@H]2OCCCC[C@H](C)Oc3ccc(NC(=O)NC4CCCCC4)cc3C(=O)N([C@H](C)CO)C[C@H]2C)cc1 | inactive
21 | COc1ccc(CN(C)C[C@@H]2OCCCC[C@H](C)Oc3ccc(NC(=O)Nc4ccc(OC)cc4)cc3C(=O)N([C@H](C)CO)C[C@@H]2C)cc1 | inactive
22 | Nc1nc(F)nc2c1ncn2[C@@H]1O[C@H](COP(=O)(O)O)[C@@H](O)[C@@H]1O | inactive

Row | SMILES | cytotoxicity call
23 | C[C@@H]1CN([C@@H](C)CO)C(=O)c2cccc(NS(=O)(=O)c3cn(C)cn3)c2O[C@H]1CN(C)C(=O)Nc1ccc(F)cc1 | inactive
24 | CC(C)NC(=O)Nc1ccc2c(c1)C(=O)N([C@H](C)CO)C[C@@H](C)[C@@H](CN(C)C(=O)Nc1ccc3c(c1)OCO3)O2 | inactive
25 | C[C@@H]1CN([C@H](C)CO)C(=O)c2cc(NC(=O)Cc3ccccc3)ccc2O[C@@H]1CN(C)Cc1ccc(C(=O)Nc2ccccc2N)cc1 | inactive
26 | Cc1noc(C)c1NC(=O)N(C)C[C@H]1Oc2ccc(NC(=O)c3ccncc3)cc2CC(=O)N([C@H](C)CO)C[C@H]1C | inactive
27 | CC(C)(C)c1c(C(C)(C)C)c1=O | inactive
28 | COc1ccc(S(=O)(=O)Nc2ccc3c(c2)C(=O)N([C@@H](C)CO)C[C@H](C)[C@@H](CN(C)Cc2ccc(Cl)c(Cl)c2)OCCCC[C@H](C)O3)cc1 | active
29 | C[C@H](C(=O)O)N1CCCCC1 | inactive
30 | CC(C)OC(=O)OCOP(=O)(CO[C@H](C)Cn1cnc2c(N)ncnc21)OCOC(=O)OC(C)C | inactive
31 | C[C@@H]1CCCCO[C@@H](CN(C)Cc2ccc(C(=O)O)cc2)[C@H](C)CN([C@H](C)CO)C(=O)c2cc(NC(=O)c3ccccc3)ccc2O1 | inactive
32 | COC(=O)c1c2oc(c1C(=O)OC)C(=O)N[C@H](Cc1ccccc1)Cn1cc(nn1)CNC(=O)[C@@H](Cc1ccccc1)NC(=O)N[C@@H](CO)CC2 | inactive
33 | COc1ccc(NC(=O)Nc2ccc3c(c2)C(=O)N([C@H](C)CO)C[C@H](C)[C@H](CN(C)S(=O)(=O)c2ccc(C)cc2)OCCCC[C@@H](C)O3)cc1 | inactive
34 | CO[C@H]1CN(C)C(=O)c2cc(NC(=O)Nc3cccc(Cl)c3)ccc2OC[C@H](C)N(C(=O)Nc2c(C)noc2C)C[C@@H]1C | inactive
35 | C[C@H](CO)N1C[C@H](C)[C@@H](CN(C)Cc2ccc(Cl)c(Cl)c2)OCCCC[C@H](C)Oc2ccc(NC(=O)Nc3ccc4c(c3)OCO4)cc2C1=O | inactive
36 | C[C@@H]1CN([C@H](C)CO)C(=O)c2cc(NC(=O)Nc3ccc(C(F)(F)F)cc3)ccc2O[C@@H]1CN(C)Cc1ccc(Cl)c(Cl)c1 | active
37 | C[C@@H]1CN([C@H](C)CO)C(=O)c2cc(NC(=O)CCCN(C)C)ccc2O[C@@H]1CN(C)Cc1ccccc1 | inactive
38 | C/C1=C2/[N]([Co+][OH])[C@H]([C@H](CC(N)=O)[C@@]2(C)CCC(=O)NC[C@@H](C)OP(=O)(O)O[C@H]2[C@@H](O)[C@@H](n3cnc4cc(C)c(C)cc43)O[C@@H]2CO)[C@]2(C)N=C(/C(C)=C3N=C(/C=C4N=C1[C@@H](CCC(N)=O)C/4(C)C)[C@@H](CCC(N)=O)[C@]\3(C)CC(N)=O)[C@@H](CCC(N)=O)[C@]2(C)CC(N)=O | active
39 | Nc1cccc(C2=NCCN2)c1 | inactive
40 | C[C@@H]1CN([C@@H](C)CO)C(=O)c2cc(NC(=O)Cc3cn(C)c4ccccc34)ccc2O[C@H]1CN(C)Cc1ccc(Cl)c(Cl)c1 | active
41 | C[C@@H]1CN([C@@H](C)CO)C(=O)Cc2cc(NC(=O)Cc3ccccc3)ccc2O[C@H]1CN(C)Cc1ccc(Oc2ccccc2)cc1 | inactive
42 | CO[C@H](CN(C)S(=O)(=O)c1cn(C)cn1)[C@@H](C)CN(C(=O)Nc1ccc(C(F)(F)F)cc1)[C@H](C)CO | inactive
43 | COC1=CC(=O)c2ccccc2C1=O | inactive
44 | Cc1noc(C)c1NC(=O)N(C)C[C@@H]1Oc2c(NS(=O)(=O)c3ccccc3)cccc2C(=O)N([C@@H](C)CO)C[C@@H]1C | inactive

Row | SMILES | cytotoxicity call
45 | C[C@@H]1CCCCO[C@H](CN(C)C(=O)Nc2ccc(F)cc2)[C@@H](C)CN([C@@H](C)CO)C(=O)c2cc(NS(=O)(=O)c3ccc(Cl)cc3)ccc2O1 | active
46 | CO[C@H]1CN(C)C(=O)c2cc(NS(C)(=O)=O)ccc2OC[C@@H](C)N(C(=O)CN(C)C)C[C@@H]1C | inactive
47 | CC(C)NC(=O)Nc1ccc2c(c1)CC(=O)N([C@H](C)CO)C[C@@H](C)[C@H](CN(C)S(=O)(=O)c1ccc(F)cc1)O2 | inactive
48 | O=C(C[C@@H]1C[C@H]2c3cc(NC(=O)c4ccc5c(c4)OCO5)ccc3O[C@H]2[C@H](CO)O1)NCc1ccc(Oc2ccccc2)cc1 | inactive
49 | C[C@H](CO)N1C[C@H](C)[C@@H](CN(C)S(=O)(=O)c2ccc(F)cc2)Oc2c(NC(=O)C3CC3)cccc2C1=O | inactive
50 | C[C@H]1CCCCO[C@@H](CN(C)S(=O)(=O)c2ccc(F)cc2)[C@@H](C)CN([C@@H](C)CO)C(=O)c2cc(NC(=O)NC3CCCCC3)ccc2O1 | inactive
51 | CCCC(=O)Nc1ccc2c(c1)C(=O)N(C)C[C@@H](OC)[C@H](C)CN(S(=O)(=O)c1cn(C)cn1)[C@H](C)CO2 | inactive
52 | NC[C@@H]1CC(=O)N(c2ccccc2)C1 | active
53 | C[C@H]1CN([C@@H](C)CO)C(=O)Cc2cc(NC(=O)Nc3ccc(C(F)(F)F)cc3)ccc2O[C@@H]1CN(C)Cc1ccc2c(c1)OCO2 | inactive
54 | C[C@H]1CN([C@@H](C)CO)C(=O)Cc2cc(NC(=O)Nc3ccc(C(F)(F)F)cc3)ccc2O[C@@H]1CN(C)Cc1ccc(C(=O)O)cc1 | inactive
55 | C[C@H]1CN([C@@H](C)CO)C(=O)c2cccc(NS(=O)(=O)c3ccccc3)c2O[C@@H]1CN(C)Cc1ccc(Cl)c(Cl)c1 | inactive
56 | C[C@H](CO)N1C[C@H](C)[C@@H](CN(C)S(=O)(=O)c2cn(C)cn2)Oc2cc(C#Cc3ccccc3)ccc2S1(=O)=O | inactive
57 | C[C@@H]1CCCCO[C@@H](CN(C)S(=O)(=O)c2ccc(Cl)cc2)[C@H](C)CN([C@@H](C)CO)C(=O)c2cc(NC(=O)NC3CCCCC3)ccc2O1 | inactive
58 | CN[C@H]1CN(c2ccc3c(=O)c(C(=O)O)cn(-c4nccs4)c3n2)C[C@@H]1OC | inactive
59 | Cn1nnnc1SCC(=O)NC(C)(C)C | inactive
60 | C[C@H](CO)N1C[C@H](C)[C@@H](CN(C)S(=O)(=O)c2ccccc2)OCCCC[C@H](C)Oc2ccc(NC(=O)CCC(F)(F)F)cc2C1=O | inactive
61 | Cc1noc(C)c1S(=O)(=O)N(C)C[C@H]1OCCCC[C@H](C)Oc2ccc(NC(=O)Nc3ccc(C(F)(F)F)cc3)cc2C(=O)N([C@@H](C)CO)C[C@@H]1C | active
62 | COc1ccc(NC(=O)N(C)C[C@H]2Oc3c(NC(=O)Nc4ccc(C(F)(F)F)cc4)cccc3C(=O)N([C@@H](C)CO)C[C@H]2C)cc1 | active
63 | COc1ccc(S(=O)(=O)N(C)C[C@@H]2OCCCC[C@@H](C)Oc3ccc(NC(=O)CCC(F)(F)F)cc3C(=O)N([C@@H](C)CO)C[C@@H]2C)cc1 | inactive
64 | CO[C@H]1CN(C)C(=O)c2cc(NC(=O)C3CCOCC3)ccc2OC[C@@H](C)N(Cc2cccnc2)C[C@@H]1C | inactive
65 | CC[C@H](C)[C@@H]([C@@H](CC(=O)N1CCC[C@H]1[C@H](OC)[C@@H](C)C(=O)N[C@@H](Cc1ccccc1)c1nccs1)OC)N(C)C(=O)[C@@H](NC(=O)[C@H](C(C)C)N(C)C)C(C)C | active
66 | C[C@@H]1CN([C@H](C)CO)S(=O)(=O)c2ccc(Br)cc2O[C@H]1CN(C)CC1CCOCC1 | inactive
